Assay results from PubChem BioAssay (EPA / NIEHS).
Several values for one entry are separate records, joined by “and”; a condition that tells them apart may be missing. Equal values may be shown once. Inconclusive results are not listed. Some structures have more than one record in an assay (separate samples or runs), and their calls can disagree. Activity calls are given as the source filed them. The calls were made as follows, unless noted: active = hit-call score of the fitted dose curve at least 0.9, where 1 is the maximum; inconclusive = response in the unintended direction; inactive = score below 0.9.

Key:
[1] = ATG_TCF_b_cat_CIS: Attagene CIS-FACTORIAL HepG2 Assay for human T-Cell-Factor with beta-catenin (TCF/b-cat) (AID 2282965; active = hit-call score of the fitted dose curve at least 0.9, where 1 is the maximum; inactive = score below 0.9); conditions: HepG2 TCF/beta-catenin cis-reporter transcription, actives raise or lower the signal
Procedure, shortened: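 HepG2 cells transiently transfected with multiple cis-promoter-regulated reporter transcription units, so endogenous transcription factor activity is measured. Reporter mRNA read 24 hours after dosing by RT-PCR, fluorescent labelling and capillary electrophoresis; bidirectional fitting against DMSO.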

[2] = ATG_TAL_CIS: Attagene CIS-FACTORIAL HepG2 Assay for human TAL Basal Promoter (AID 2282966; active = hit-call score of the fitted dose curve at least 0.9, where 1 is the maximum; inactive = score below 0.9;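 also: background control endpoint measuring basal TAL promoter reporter mRNA not a specific factor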); conditions: HepG2 Attagene cis-factorial TAL promoter reporter; actives raise or lower the signal
Procedure, shortened: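 Fluorescence of labelled reporter cDNA fragments, resolved by capillary electrophoresis, gave the readout. Human HepG2 liver cells carried transiently transfected cis-element reporter units and were treated for 24 hours; activity was fitted bidirectionally against DMSO.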

[3] = ATG_TGFb_CIS: Attagene CIS-FACTORIAL HepG2 Assay for human Transforming Growth Factor (TGF) (AID 2282967; active = hit-call score of the fitted dose curve at least 0.9, where 1 is the maximum; inactive = score below 0.9); conditions: HepG2 Attagene CIS TGFb reporter, mRNA transcription; actives raise or lower the signal
Procedure, shortened: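 After a 24-hour incubation with compound, transfected HepG2 cells were lysed for RNA; reporter cDNA was amplified, fluorescently end-labeled and separated by CE. DMSO served as baseline for bidirectional fits.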

[4] = ATG_VDRE_CIS: Attagene CIS-FACTORIAL HepG2 Assay for human Vitamin D Receptor Element (VDRE) (AID 2282968; active = hit-call score of the fitted dose curve at least 0.9, where 1 is the maximum; inactive = score below 0.9); conditions: HepG2 VDRE cis-reporter transcription, actives raise or lower the signal
Procedure, shortened: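 HepG2 cells transiently transfected with cis-element reporter units, dosed 24 h; reporter mRNA measured by RT-PCR, 6-FAM labeling, HpaI digestion and capillary electrophoresis. Activity fitted bidirectionally against DMSO baseline.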

[5] = molecular target: Nuclear receptor subfamily 1 group I member 3 (Homo sapiens) (UniProt Q14994); assay: ATG_CAR_TRANS: Attagene TRANS-FACTORIAL HepG2 Assay for human Constitutive Androstane Receptor (CAR) (AID 2282969); conditions: HepG2 Attagene TRANS-FACTORIAL CAR reporter;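 also: activators raise reporter mRNA above DMSO so AC50 marks induction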
Procedure, shortened: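 HepG2 cells transiently transfected with multiplexed GAL4-UAS reporter units expressing chimeric NR-Gal4 proteins; compound exposure 24 h. Reporter mRNA measured by RT-PCR, 6-FAM labelling, HpaI digestion and capillary electrophoresis; gain-of-signal fitted against DMSO baseline.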

[6] = molecular target: Estrogen receptor (Homo sapiens) (UniProt P03372); assay: ATG_ERa_TRANS: Attagene TRANS-FACTORIAL HepG2 Assay for human Estrogen Receptor alpha (ERa) (AID 2282970); conditions: HepG2 Attagene TRANS ERa GAL4 reporter, mRNA
Procedure, shortened: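 Human liver HepG2, transient transfection of multiple GAL4-UAS reporter units; TRANS format (exogenous NR-Gal4 chimera). 24 h dosing. Readout: reporter mRNA, RT-PCR, 6-FAM primer extension, HpaI digest, capillary electrophoresis. Positive direction vs DMSO.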

[7] = molecular target: X-box-binding protein 1 (Homo sapiens) (UniProt P17861); assay: ATG_Xbp1_CIS: Attagene CIS-FACTORIAL HepG2 Assay for human X-box Binding Protein 1 (XBP1) (AID 2282972; active = hit-call score of the fitted dose curve at least 0.9, where 1 is the maximum; inactive = score below 0.9); conditions: HepG2 XBP1 cis-element reporter, Attagene multiplex; actives raise or lower the signal
Procedure, shortened: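 After a 24-hour chemical exposure of HepG2 cells carrying cis-regulated reporters, reporter mRNA levels are assessed. Quantification uses RT-PCR, 6-FAM labelling and capillary electrophoresis. Gain- or loss-of-signal is fitted against DMSO.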

[8] = ATG_M_19_TRANS: Attagene TRANS-FACTORIAL HepG2 Assay for M19 Transcription Factor (Internal Marker) (AID 2282974); conditions: HepG2 Attagene TRANS-FACTORIAL M19 internal marker reporter
Procedure, shortened: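 Multiplexed TRANS format: HepG2 liver cells bearing transient GAL4-UAS reporter units, chemical treatment 24 h, reporter transcripts quantified by RT-PCR plus capillary electrophoresis. DMSO defines baseline.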

[9] = ATG_M_06_TRANS: Attagene TRANS-FACTORIAL HepG2 Assay for M06 Transcription Factor (Internal Marker) (AID 2282983); conditions: HepG2 Attagene TRANS M06 internal marker reporter;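 as to AC50: potency for rise in reporter mRNA above DMSO baseline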
Procedure, shortened: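 Transfect HepG2 with MRTUs → dose compounds 24 h → isolate RNA, oligo(dT) RT → PCR with reporter primers → 6-FAM primer extension → HpaI digest → CE fragment analysis. Positive direction vs DMSO.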

[10] = ATG_M_32_TRANS: Attagene TRANS-FACTORIAL HepG2 Assay for M32 Transcription Factor (Internal Marker) (AID 2282984); conditions: HepG2 Attagene TRANS M32 internal marker reporter
Procedure, shortened: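 HepG2 cells transiently transfected with multiple GAL4-UAS reporter transcription units, dosed for 24 hours; reporter mRNA quantified by RT-PCR, 6-FAM primer extension, HpaI digestion and capillary electrophoresis. Gain-of-signal fitted versus DMSO baseline; internal background-control marker.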

[11] = molecular target: Steroid hormone receptor ERR1 (Homo sapiens) (UniProt P11474); assay: ATG_ERRa_TRANS: Attagene TRANS-FACTORIAL HepG2 Assay for human Estrogen-Related Receptor alpha (ERRa) (AID 2282971); conditions: HepG2 Attagene TRANS reporter, ERRa transactivation
Procedure, shortened: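 Reporter transcript induction was quantified by RT-PCR and capillary electrophoresis of FAM-labelled, HpaI-cut products after 24 h treatment of HepG2 cells carrying transiently transfected GAL4-UAS reporter units and an exogenous ERRa-Gal4 fusion; activity scored as increase over DMSO.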

[12] = ATG_Hpa5_TRANS: Attagene TRANS-FACTORIAL HepG2 Assay for human GAL4-Hpa5 Hepatocyte Transcription Factor Basal Promoter (AID 2282975); conditions: HepG2 Attagene GAL4-Hpa5 transcription reporter;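 also: hits are increases in reporter mRNA over DMSO baseline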
Procedure, shortened: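 Basal-promoter GAL4 background control within the HepG2 trans-factorial panel of transiently transfected reporter units. Reporter mRNA is measured 24 h after dosing by RT-PCR and capillary electrophoresis, fitted for gain of signal versus DMSO.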

[13] = ATG_GAL4_TRANS: Attagene TRANS-FACTORIAL HepG2 Assay for GAL4 (Internal Marker) (AID 2282976); conditions: HepG2 Attagene TRANS GAL4 internal marker reporter
Procedure, shortened: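 First, HepG2 cells were transfected with reporter units under GAL4-UAS control. Next, they were treated with chemical for 24 h. Finally, RNA was reverse-transcribed, PCR-amplified, FAM-labelled and resolved by capillary electrophoresis, with induction scored against DMSO.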

[14] = molecular target: Estrogen-related receptor gamma (Homo sapiens) (UniProt P62508); assay: ATG_ERRg_TRANS: Attagene TRANS-FACTORIAL HepG2 Assay for human Estrogen-Related Receptor gamma (ERRg) (AID 2282977); conditions: HepG2 Attagene TRANS reporter, ERRg transactivation;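 also: hits increase reporter signal over DMSO so potencies reflect activators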
Procedure, shortened: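 Transient HepG2 transfectants, 24 h compound exposure, GAL4-UAS reporter mRNA by RT-PCR/6-FAM labelling/capillary electrophoresis; positive direction vs DMSO.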

[15] = molecular target: Glucocorticoid receptor (Homo sapiens) (UniProt P04150); assay: ATG_GR_TRANS: Attagene TRANS-FACTORIAL HepG2 Assay for human Glucocorticoid Receptor (GR) (AID 2282978); conditions: HepG2 Attagene TRANS GR reporter, mRNA transcription;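 also: activators score as hits since higher reporter transcript over DMSO is fitted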
Procedure, shortened: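 Transiently transfected HepG2 cells express chimeric NR-GAL4 proteins acting on GAL4-UAS reporter units. Compounds are applied for 24 h. mRNA induction over DMSO is measured by capillary electrophoresis.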

[16] = molecular target: Bile acid receptor (Homo sapiens) (UniProt Q96RI1); assay: ATG_FXR_TRANS: Attagene TRANS-FACTORIAL HepG2 Assay for Farnesoid X Receptor (FXR) (AID 2282979); conditions: HepG2 Attagene TRANS FXR-GAL4 reporter transcription;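 also: hits raise reporter mRNA above DMSO so AC50 marks FXR activation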
Procedure, shortened: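 Transient transfection of HepG2 with multiplexed GAL4-UAS reporter units; exogenous FXR-GAL4 chimera. Dose 24 h → TriZol RNA → oligo(dT) RT → PCR, 6-FAM primer extension, HpaI cut → CE. Gain vs DMSO.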

[17] = molecular target: Oxysterols receptor LXR-alpha (Homo sapiens) (UniProt Q13133); assay: ATG_LXRa_TRANS: Attagene TRANS-FACTORIAL HepG2 Assay for human Liver X Receptor alpha (LXRa) (AID 2282980); conditions: HepG2 Attagene TRANS reporter, LXRa transactivation
Procedure, shortened: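 Transfect HepG2 with GAL4-UAS multiplex reporter constructs (TRANS format, chimeric receptor-GAL4); treat 24 h; extract RNA, reverse-transcribe, PCR-amplify, FAM-label, HpaI-digest; resolve fragments by capillary electrophoresis. Upward response vs DMSO.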

[18] = molecular target: Oxysterols receptor LXR-beta (Homo sapiens) (UniProt P55055); assay: ATG_LXRb_TRANS: Attagene TRANS-FACTORIAL HepG2 Assay for human Liver X Receptor beta (LXRb) (AID 2282981); conditions: HepG2 Attagene TRANS GAL4-LXRb reporter, mRNA
Procedure, shortened: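 HepG2 cells transiently transfected with multiple reporter transcription units carrying chimeric NR-Gal4 proteins acting on GAL4-UAS reporters; compound exposure 24 h. Reporter mRNA quantified by RT-PCR, 6-FAM labelling, HpaI digestion and capillary electrophoresis; gain of signal versus DMSO.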

Measured: AC50

Steroid hormone receptor ERR1 (Homo sapiens), sequence (P11474 whole entry, looked up, the tested form may be a part): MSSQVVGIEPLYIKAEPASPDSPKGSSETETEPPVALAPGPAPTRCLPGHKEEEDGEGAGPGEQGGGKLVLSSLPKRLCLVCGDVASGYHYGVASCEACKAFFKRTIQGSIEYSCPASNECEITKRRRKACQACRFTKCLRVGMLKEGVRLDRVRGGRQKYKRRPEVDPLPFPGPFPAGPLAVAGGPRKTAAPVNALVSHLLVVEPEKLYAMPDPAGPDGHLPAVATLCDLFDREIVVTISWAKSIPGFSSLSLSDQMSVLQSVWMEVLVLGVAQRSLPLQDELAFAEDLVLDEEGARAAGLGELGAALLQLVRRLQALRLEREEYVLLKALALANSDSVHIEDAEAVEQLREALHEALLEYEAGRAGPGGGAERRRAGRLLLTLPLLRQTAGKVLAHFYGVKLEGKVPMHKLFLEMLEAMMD
Glucocorticoid receptor (Homo sapiens), sequence (P04150 whole entry, looked up, the tested form may be a part): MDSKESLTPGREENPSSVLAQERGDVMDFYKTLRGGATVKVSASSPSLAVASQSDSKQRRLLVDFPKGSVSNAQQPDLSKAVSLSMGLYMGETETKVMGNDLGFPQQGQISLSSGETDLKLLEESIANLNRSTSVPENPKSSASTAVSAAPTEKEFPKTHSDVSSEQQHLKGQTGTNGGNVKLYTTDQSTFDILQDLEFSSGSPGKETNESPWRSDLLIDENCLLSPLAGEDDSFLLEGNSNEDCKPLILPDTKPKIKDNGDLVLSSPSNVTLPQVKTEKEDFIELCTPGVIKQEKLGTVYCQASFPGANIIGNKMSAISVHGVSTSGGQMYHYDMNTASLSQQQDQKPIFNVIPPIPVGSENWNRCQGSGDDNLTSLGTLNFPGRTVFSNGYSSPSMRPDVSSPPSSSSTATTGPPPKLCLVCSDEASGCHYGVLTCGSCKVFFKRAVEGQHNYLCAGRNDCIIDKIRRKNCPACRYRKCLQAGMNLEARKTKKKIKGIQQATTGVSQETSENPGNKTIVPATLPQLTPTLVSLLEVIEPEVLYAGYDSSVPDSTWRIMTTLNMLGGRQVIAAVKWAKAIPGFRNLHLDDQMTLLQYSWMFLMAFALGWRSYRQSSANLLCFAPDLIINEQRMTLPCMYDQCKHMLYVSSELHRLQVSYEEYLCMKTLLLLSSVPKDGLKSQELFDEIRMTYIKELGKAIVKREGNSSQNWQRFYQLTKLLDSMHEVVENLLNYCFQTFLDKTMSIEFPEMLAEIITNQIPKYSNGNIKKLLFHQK
Estrogen-related receptor gamma (Homo sapiens), sequence (P62508 whole entry, looked up, the tested form may be a part): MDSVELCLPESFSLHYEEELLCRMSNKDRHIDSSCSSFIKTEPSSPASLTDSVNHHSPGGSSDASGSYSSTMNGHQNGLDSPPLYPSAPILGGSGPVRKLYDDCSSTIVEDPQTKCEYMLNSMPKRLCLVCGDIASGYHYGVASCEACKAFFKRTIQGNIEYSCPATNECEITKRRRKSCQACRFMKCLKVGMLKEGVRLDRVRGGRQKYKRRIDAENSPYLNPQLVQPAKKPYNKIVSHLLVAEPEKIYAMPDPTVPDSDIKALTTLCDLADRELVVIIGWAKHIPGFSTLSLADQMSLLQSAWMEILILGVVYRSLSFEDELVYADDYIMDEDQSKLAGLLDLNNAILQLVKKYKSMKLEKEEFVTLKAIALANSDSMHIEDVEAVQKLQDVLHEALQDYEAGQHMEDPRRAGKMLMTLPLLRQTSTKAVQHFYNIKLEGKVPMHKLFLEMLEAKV
Oxysterols receptor LXR-alpha (Homo sapiens), sequence (Q13133 whole entry, looked up, the tested form may be a part): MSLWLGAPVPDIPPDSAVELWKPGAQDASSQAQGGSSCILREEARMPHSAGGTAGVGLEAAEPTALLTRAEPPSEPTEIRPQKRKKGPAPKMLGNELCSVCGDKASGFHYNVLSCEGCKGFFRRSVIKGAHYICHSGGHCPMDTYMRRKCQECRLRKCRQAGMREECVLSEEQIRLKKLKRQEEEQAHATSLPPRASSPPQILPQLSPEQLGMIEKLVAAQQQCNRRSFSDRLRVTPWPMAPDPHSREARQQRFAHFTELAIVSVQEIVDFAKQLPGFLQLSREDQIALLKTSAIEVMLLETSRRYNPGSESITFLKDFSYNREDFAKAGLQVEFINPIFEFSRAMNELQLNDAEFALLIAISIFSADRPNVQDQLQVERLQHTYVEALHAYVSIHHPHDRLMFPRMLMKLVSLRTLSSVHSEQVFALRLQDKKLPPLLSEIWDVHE
Estrogen receptor (Homo sapiens), sequence (P03372 whole entry, looked up, the tested form may be a part): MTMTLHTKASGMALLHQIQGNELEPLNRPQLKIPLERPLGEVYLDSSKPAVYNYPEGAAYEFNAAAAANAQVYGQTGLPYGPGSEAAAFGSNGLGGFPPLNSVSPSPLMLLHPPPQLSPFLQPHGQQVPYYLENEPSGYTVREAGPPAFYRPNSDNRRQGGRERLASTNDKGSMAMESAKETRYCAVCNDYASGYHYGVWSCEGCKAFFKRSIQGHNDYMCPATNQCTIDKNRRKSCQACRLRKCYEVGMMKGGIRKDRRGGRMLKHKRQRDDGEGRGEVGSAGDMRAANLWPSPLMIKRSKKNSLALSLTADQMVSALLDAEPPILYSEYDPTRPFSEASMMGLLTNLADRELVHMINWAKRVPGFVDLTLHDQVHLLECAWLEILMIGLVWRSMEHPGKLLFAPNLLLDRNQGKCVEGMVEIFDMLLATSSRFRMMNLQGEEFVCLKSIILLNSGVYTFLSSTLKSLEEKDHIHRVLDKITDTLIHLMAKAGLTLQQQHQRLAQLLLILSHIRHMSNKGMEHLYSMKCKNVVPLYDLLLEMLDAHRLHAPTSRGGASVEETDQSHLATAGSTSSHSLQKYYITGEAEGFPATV
Bile acid receptor (Homo sapiens), sequence (Q96RI1 whole entry, looked up, the tested form may be a part): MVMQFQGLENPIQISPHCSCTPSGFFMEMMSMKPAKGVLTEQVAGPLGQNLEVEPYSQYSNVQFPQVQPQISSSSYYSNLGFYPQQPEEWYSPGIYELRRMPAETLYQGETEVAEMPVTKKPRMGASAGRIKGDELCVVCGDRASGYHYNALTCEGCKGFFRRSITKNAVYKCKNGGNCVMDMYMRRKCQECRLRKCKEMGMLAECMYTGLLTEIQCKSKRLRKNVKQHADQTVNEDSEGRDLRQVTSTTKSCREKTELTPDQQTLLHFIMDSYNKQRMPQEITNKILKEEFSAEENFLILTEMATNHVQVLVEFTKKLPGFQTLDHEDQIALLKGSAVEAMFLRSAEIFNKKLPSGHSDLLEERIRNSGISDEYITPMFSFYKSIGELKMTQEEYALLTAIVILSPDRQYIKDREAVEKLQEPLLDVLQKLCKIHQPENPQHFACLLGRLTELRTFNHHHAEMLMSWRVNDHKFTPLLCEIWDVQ
Nuclear receptor subfamily 1 group I member 3 (Homo sapiens), sequence (Q14994 whole entry, looked up, the tested form may be a part): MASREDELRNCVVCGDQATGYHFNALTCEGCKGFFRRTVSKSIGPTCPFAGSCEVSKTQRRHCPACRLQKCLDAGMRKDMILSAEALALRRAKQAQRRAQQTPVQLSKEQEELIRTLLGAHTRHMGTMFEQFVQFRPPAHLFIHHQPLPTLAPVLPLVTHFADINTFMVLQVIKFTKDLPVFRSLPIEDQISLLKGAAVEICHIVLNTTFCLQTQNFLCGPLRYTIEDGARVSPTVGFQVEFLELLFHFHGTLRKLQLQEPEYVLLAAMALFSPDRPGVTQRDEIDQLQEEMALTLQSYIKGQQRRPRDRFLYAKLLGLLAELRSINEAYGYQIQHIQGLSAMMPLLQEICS
X-box-binding protein 1 (Homo sapiens), sequence (P17861 whole entry, looked up): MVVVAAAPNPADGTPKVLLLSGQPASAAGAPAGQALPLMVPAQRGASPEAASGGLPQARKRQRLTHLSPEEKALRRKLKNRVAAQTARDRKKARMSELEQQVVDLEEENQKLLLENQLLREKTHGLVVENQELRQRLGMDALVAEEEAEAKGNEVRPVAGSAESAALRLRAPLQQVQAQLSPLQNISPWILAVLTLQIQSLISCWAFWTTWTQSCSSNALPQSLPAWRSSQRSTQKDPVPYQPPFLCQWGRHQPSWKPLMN
Oxysterols receptor LXR-beta (Homo sapiens), sequence (P55055 whole entry, looked up, the tested form may be a part): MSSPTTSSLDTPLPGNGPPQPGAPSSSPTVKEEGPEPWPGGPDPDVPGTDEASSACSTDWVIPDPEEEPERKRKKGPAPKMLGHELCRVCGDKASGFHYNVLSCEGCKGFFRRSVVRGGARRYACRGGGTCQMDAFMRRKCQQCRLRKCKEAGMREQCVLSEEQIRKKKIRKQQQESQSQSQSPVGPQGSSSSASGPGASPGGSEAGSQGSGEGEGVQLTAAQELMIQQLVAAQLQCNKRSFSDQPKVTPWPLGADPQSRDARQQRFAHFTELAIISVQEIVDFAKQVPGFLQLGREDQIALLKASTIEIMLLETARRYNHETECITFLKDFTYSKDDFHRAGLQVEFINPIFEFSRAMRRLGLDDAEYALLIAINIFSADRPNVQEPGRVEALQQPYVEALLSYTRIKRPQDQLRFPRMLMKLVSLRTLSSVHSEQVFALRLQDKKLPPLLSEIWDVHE

Oc1ccccc1-c1ccccc1
active: [3] 87.5 µM | [4] 38.4 µM | [6] 31.1 µM and 27.8 µM
inactive: [1] | [2] | [3] | [4] | [5] | [7] | [8] | [9] | [10]

COc1ccc(C(c2ccc(OC)cc2)C(Cl)(Cl)Cl)cc1
active: [4] 4.94 µM and 16.3 µM and 11.9 µM | [7] 28.3 µM | [16] 26.5 µM
inactive: [1] | [2] | [3] | [4] | [5] | [11] | [7] | [8] | [12] | [13] | [14] | [15] | [16] | [17] | [9] | [10]

CCNc1nc(Cl)nc(NCC)n1
not listed: [6] | [13] | [16]
inactive: all other assays above

CON(C)C(=O)Nc1ccc(Cl)c(Cl)c1
active: [4] 28.7 µM and 35.7 µM and 23.4 µM
inactive: [1] | [2] | [3] | [4] | [5] | [11] | [7] | [8] | [13] | [14] | [15] | [17] | [9] | [10]

COP(=S)(OC)Oc1nc(Cl)c(Cl)cc1Cl
active: [4] 27.8 µM | [6] 33.1 µM
not listed: [10] | [13] | [15] | [16] | [17] | [18]
inactive: all other assays above

CCCCNC(=O)n1c(NC(=O)OC)nc2ccccc21
inactive: [1] | [2] | [3] | [4] | [5] | [6] | [7] | [15] | [17] | [9]

CC(C)(C)c1ccc(CSc2cnn(C(C)(C)C)c(=O)c2Cl)cc1
active: [4] 0.574 µM | [6] 26.5 µM
not listed: [8] | [12] | [16] | [18]
inactive: all other assays above

CCCN(CCC)c1c([N+](=O)[O-])cc(S(N)(=O)=O)cc1[N+](=O)[O-]
active: [4] 915 nM and 1.14 µM | [9] 51.3 µM | [10] 54.4 µM and 53.3 µM
inactive: [1] | [2] | [3] | [4] | [5] | [11] | [7] | [8] | [12] | [13] | [14] | [15] | [9] | [10]
